Screens from PubChem.
POLI inh: qHTS for Inhibitors of Polymerase Iota | DNA polymerase iota (Homo sapiens), Q9UNA4 | Pol iota fluorescent replication assay, 10 min | Potency, µM (top dose mostly 115 µM), inactives show top-dose activity, negative = inhibition, most hits filed as inhibitors | hit rate 1% among 390,000 | AID 588590, 2011
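Pol iota at 10 nM preincubated 15 min with compounds at room temperature; reaction started with fluorescent substrate, 50 nM final. Fluorescence read kinetically at 0 and 10 min; buffer-only wells as negative control.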
APEX1 inh: qHTS Assay for Inhibitors of the Human Apurinic/apyrimidinic Endonuclease 1 (APE1). Potency, µM (highest dose often 65.8 µM), inactives show top-dose activity change, negative = inhibition, actives largely listed as inhibitors. recombinant APE1, TAMRA/BHQ-2 abasic DNA cleavage fluorescence. DNA repair nuclease/redox regulator APEX1 (Homo sapiens), P27695. hit rate 0.35% among 350,000;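 further: plate controls were vehicle for no effect and reference inhibitor for full effect; nearly all actives have a fitted effect of over 55% in size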
Target sequence (P27695 whole entry, looked up): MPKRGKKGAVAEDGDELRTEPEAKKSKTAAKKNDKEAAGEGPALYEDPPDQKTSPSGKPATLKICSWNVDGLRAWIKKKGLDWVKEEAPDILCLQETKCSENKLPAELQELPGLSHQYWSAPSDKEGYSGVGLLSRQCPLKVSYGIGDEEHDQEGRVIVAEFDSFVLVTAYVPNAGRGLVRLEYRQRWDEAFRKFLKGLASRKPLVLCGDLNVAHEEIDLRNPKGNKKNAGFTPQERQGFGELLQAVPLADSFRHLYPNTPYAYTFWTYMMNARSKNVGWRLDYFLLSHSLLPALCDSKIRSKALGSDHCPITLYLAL
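Compound pre-exposure to 0.75 nM APE1, 15 min at ambient temperature. Reaction initiated with 50 nM TAMRA/BHQ-2 THF substrate, read immediately in kinetic mode, 525 nm excitation, 598 nm emission.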
GLS inh: qHTS for Inhibitors of Glutaminase (GLS); Glutaminase kidney isoform, mitochondrial (Homo sapiens), O94925; GLS enzymatic activity, qHTS titration; Potency, µM (top dose mostly 45.5 µM), inactives show at the highest dose activity change, negative = inhibition, most hits filed as inhibitors; hit rate 0.21% among 410,000; AID 624170, 2012; further: on the % scale 0 is the no-effect control and ±100 the full control effect
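hKGA; 45 mM KH2PO4 pH 8.2 + 0.02% Tween-20; cpd via pin tool; 1 mM Gln soln; GluOx/HRP/Amplex Red; RT 30 min; fluor. t0 & final.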
POLK inh: qHTS for Inhibitors of Polymerase Kappa. DNA polymerase kappa (Homo sapiens), Q9UBT6. purified Pol kappa, fluorescent DNA synthesis assay, 10 min. Potency, µM (series often up to 107 µM), for the others: at the top dose activity, negative = inhibition, hits mostly inhibitors. hit rate 0.53% among 400,000; further: on the % scale 0 is the no-effect control and ±100 the full control effect
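Kinetic fluorescence readout at 0 and 10 min followed reaction start with substrate at 50 nM final. Beforehand, enzyme (10 nM Pol kappa) stood 15 min with compound at room temperature; buffer-only wells were negative controls.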
POLH inh: qHTS for Inhibitors of Polymerase Eta; DNA polymerase eta (Homo sapiens), Q9Y253; recombinant Pol eta, fluorescent DNA replication assay; Potency, µM (doses to about 114 µM), for the others: at the top dose activity change, negative = inhibition, most hits filed as inhibitors; hit rate 1.2% among 390,000; AID 588591, 2011; further: on the % scale 0 is the no-effect control and ±100 the full control effect
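Pol eta (10 nM) was preincubated with compounds for 15 min at room temperature, after which fluorescent replication substrate (50 nM final) was added to start the reaction. Fluorescence was read kinetically at 0 and 10 min.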
Pol beta inh: qHTS Assay for Inhibitors of DNA Polymerase Beta; Pol beta primer extension/strand displacement, fluorescence kinetic; Potency, µM (doses to about 114 µM), without a hit: top-dose activity change, negative = inhibition, hits mostly inhibitors; AID 485314, 2010; hit rate 1.3% among 340,000; further: on the % scale 0 is the no-effect control and ±100 the full control effect
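Human Pol beta at 10 nM; strand-displacement substrate 50 nM final. Compound exposure 15 min at room temperature before start, reaction 10 min at room temperature.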
The depositor's hits bear a star; ? = inconclusive; · = no result shown; ! = not confirmed by another sample; [ ] = dose if it differs, or a comment. Hits are enriched below; roughly 2.4% of the tested compounds scored in any of these assays. The call rests on the fitted dose curve; in most records, active means well fitted curve in the direction sought with a large enough effect; inconclusive means small, poorly fitted or top-dose-only effect, or another doubt; inactive means no such curve, though single readings can be large; an effect the other way counts as inactive or inconclusive. Potency means the concentration at half of the fitted maximal effect.

SMILES | POLI inh | APEX1 inh | GLS inh | POLK inh | POLH inh | Pol beta inh
CCOc1cc(C2C3=C(CCCC3=O)Nc3ccc4ncccc4c32)ccc1O (stereo unspecified) | 28% | 16% | -9% | -13% | -2% | 41%
COc1ccccc1-n1c(SCC(=O)NC(C)(C)C)nc(O)cc1=O | -11% | 1% | 0% | -11% | -5% | 2%
Cc1ccc2oc(C(=O)Nc3sc4c(c3C(=O)NCc3ccco3)CCC4)cc(=O)c2c1 | 5% | · | 0% | -15% | -7% | 1%
O=c1c2c([N+](=O)[O-])cc([N+](=O)[O-])cc2sn1Cc1ccccc1 | 59% | -1% | 1.8µM* | 7% | -19% | 21%
COc1cccc(OCc2cc(/C=N/Nc3ccc(C(=O)O)cc3)ccc2OC)c1 | 8% | 0% | 7% | -13% | 50µM* | -3%
COc1ccccc1-c1nnc(SC(C)C(=O)NCC2CCCO2)n1C (stereo unspecified) | 71% | · | -1% | -2% | -8% | ·
CC1(C)C(=O)Nc2ccccc2N1C(=O)COC(=O)Cc1c(F)cccc1Cl | -5% | -28% | 0% | -12% | ? | ·
Cc1ccc(NC(=O)Cn2nnc(C(=O)NCCc3ccccc3)c2N)cc1 | ? | · | -8% | ? | -30% | 16µM*
COc1cccc(NC(=O)c2nnn(CC(=O)Nc3cc(C)cc(C)c3)c2N)c1 | ? | -6% | 20% | -28% | -6% | 89µM*
O=C(Cc1ccc(NC2=NC3CS(=O)(=O)CC3S2)cc1)NCc1ccccc1 (stereo unspecified) | 17% | 10% | -2% | -3% | -1% | 3%
CC(=O)Nc1ccc(NC(=O)Cc2ccc(S(=O)(=O)N3CCCCC3)s2)cc1 | ? | ? | -3% | -24% | 13µM* | ?
CCCCNC(=O)CC1N=C2c3ccccc3N=C(SCC(=O)Nc3ccc(OC)cc3)N2C1=O (stereo unspecified) | 2% | -6% | ? | -14% | -2% | 1%
O=C(NC1CCCCC1)c1c[nH]c2ccc(S(=O)(=O)Nc3ccccc3F)cc2c1=O | ? | · | 3% | -14% | ? | 25µM*
COc1cc([N+](=O)[O-])ccc1N/C=C/C(=O)c1cccs1 | -3%[58.9 µM] | -2% | 6% | -11% | -11% | 15%
Cc1cc(NC(=O)Cn2c(=O)oc3cc(S(=O)(=O)N4CCCC4)ccc32)ccc1Br | -3% | · | 11% | 2%[60.1 µM] | -20% | 13µM*
COc1ccc(NC(=O)/C=C/c2ccc(Br)o2)cn1 | 16µM* | -5% | -1% | 79µM* | 50µM* | 11µM*
Cc1ccccc1-n1c(SC/C(O)=C(\C#N)c2nc3ccccc3[nH]2)nnc1-c1ccncc1 | ? | -2% | 10% | -31% | ? | ?
COc1cc(/C=C2\SC(=S)N(NC(=O)c3cccnc3)C2=O)ccc1O | 16µM* | ? | 25% | ? | ? | ?
C#CCN1C(=O)C(O)(CC(=O)/C=C/c2ccco2)c2ccccc21 (stereo unspecified) | 35µM* | ? | -16% | ? | ? | ?
Cc1ccc(C(=O)CSc2nnc(-c3ccco3)n2C)cc1 | 21% | 12% | ? | -19% | -4% | 60%
Cc1ccc(NCN2C(=O)C3C4C=CC(C4)C3C2=O)cc1 (stereo unspecified) | 2% | 3% | ? | -3% | -6% | 17%
Cc1c(NS(=O)(=O)c2ccccc2)c(=O)n(-c2ccccc2)n1C | 4% | -2% | -3% | -4% | -17% | 0%
CCOc1ccc(-c2nc(SCC(=O)c3ccccc3)n[nH]2)cc1 | -12% | · | 1% | -10% | -9% | 2%
CCOc1cc(/C=C2\SC(=S)N(NS(=O)(=O)c3ccccc3)C2=O)ccc1O | ? | 16% | 43% | -9% | -26% | -22%
CCOc1ccc(NC(=O)c2sc3nc4c(c(-c5ccc(OC)cc5)c3c2N)C(=O)CC(C)(C)C4)cc1 | 31% | · | 6% | 0% | · | 14%
SMILES | POLI inh | APEX1 inh | GLS inh | POLK inh | POLH inh | Pol beta inh
Cc1cccc(Nc2nn3c(=O)c4cc5c(cc4nc3s2)OCO5)c1 | -2% | · | 3% | -8% | -5% | 3.2µM*
CCC(=O)c1ccc(OCC(=O)Nc2nc(C)cs2)cc1 | 101% | 14% | -4% | -6% | -12% | ·
CC(C)Nc1ccc(Nc2ccnc3cc4ccccc4cc23)cc1 | ? | ? | -23% | ? | -18% | 14µM*
O=C(COC(=O)c1cccc(S(=O)(=O)N2CCCC2)c1)Nc1ccc(Cl)cc1 | · | · | -9% | · | -14% | ·
COc1cc(/C=C/C(=O)OCC(=O)Nc2ccc(Cl)cn2)ccc1O | 35µM* | ? | -6% | ? | 56µM* | ·
Cn1nnnc1SCCNCc1ccccc1OCc1ccccc1 | 14% | 17% | -3% | 3% | -6% | 28µM*
COc1cccc(C2Oc3ccccc3C3CC(c4cccs4)=NN32)c1 (stereo unspecified) | 32% | 13% | -5% | -5% | -15% | 25%
CCOC(=O)c1cc(-c2ccc(Cl)s2)[nH]n1 | 30% | -2% | -1% | 0% | -18% | -6%
CN(Cc1ccccc1)C(=O)c1ccc2sc([C@@H]3O[C@H](CO)[C@H](O)[C@H](O)[C@H]3O)nc2c1 | · | · | -1% | · | · | ·
CC(C)(C)[C@H]1COC(=O)[C@H](NC(=O)OCC2c3ccccc3-c3ccccc32)C/C=C\C[C@@H](CC(=O)N[C@@H](CO)Cc2ccccc2)C(=O)N1 | 11% | 24µM* | 10% | -2% | 6% | ·
O=[N+]([O-])c1ccc(O)c(C=Nc2ccc3nc(-c4ccccc4)[nH]c3c2)c1 | -12% | 1% | 17% | -15% | ? | 28µM*
CC(C)Cn1nc(C(=O)Nc2nnc(C3CC3)s2)c2ccccc2c1=O | -3% | -1% | 3% | -10% | 4% | ·
O=C(NCCSc1ccc(Br)cc1)c1ccc2nc[nH]c2c1 | 20µM* | -24% | 1% | -37% | 22µM* | 40µM*
O=C(Nc1ccc(S(=O)(=O)Nc2ncccn2)cc1)c1ccccc1 | -14% | 30% | -6% | -7% | -13% | 29%
Cc1ccc(NC(=O)C2(C)CCN2C(C)C)cc1C (stereo unspecified) | · | · | 2% | · | · | ·
O=c1c2cc(C(F)(F)F)ccc2sn1-c1ccccc1 | · | · | 11µM* | · | -17% | ·
COC(=O)c1cc2ccsc2n1CC(=O)N1CCCc2ccccc21 | -7% | ? | 17% | -2%[60.1 µM] | 0% | ?
